Most compounds without a hit are left out; they make up all but 2.4% or so of the library.
D2 PAM-1 – HTS Assay for Positive Allosteric Modulators of the Human D2 Dopamine Receptor: Primary Screen for Potentiators; D(2) dopamine receptor (Homo sapiens), P14416; HEK293 T-REx D2, calcium flux, EC20 dopamine potentiation; potentiation, % at 10 µM; hit rate 0.34% among 340,000;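 active means potentiation over 3 SD above the plate norm, cut at about 30% in these data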; further: 0% is about no effect
Target sequence (P14416 whole entry, looked up): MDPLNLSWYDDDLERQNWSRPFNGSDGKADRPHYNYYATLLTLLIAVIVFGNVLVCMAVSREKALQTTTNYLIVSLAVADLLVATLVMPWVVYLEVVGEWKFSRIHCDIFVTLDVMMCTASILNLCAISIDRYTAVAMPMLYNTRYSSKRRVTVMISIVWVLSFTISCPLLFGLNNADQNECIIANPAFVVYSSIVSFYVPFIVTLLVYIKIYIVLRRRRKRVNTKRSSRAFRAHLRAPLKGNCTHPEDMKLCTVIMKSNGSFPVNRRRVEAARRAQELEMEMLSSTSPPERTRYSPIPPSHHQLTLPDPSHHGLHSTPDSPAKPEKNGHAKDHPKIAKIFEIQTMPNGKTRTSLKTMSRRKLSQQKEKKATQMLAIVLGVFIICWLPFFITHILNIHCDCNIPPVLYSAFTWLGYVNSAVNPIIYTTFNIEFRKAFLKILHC
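Cells plated with tetracycline inducer and held overnight at 30 C; calcium dye loaded 30–90 min at room temperature; baseline taken, compound added and read 180 s; EC20 dopamine then added and read 180 s.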
D2 PAM-2 – Beta-Arrestin HTS for Positive Allosteric Modulators of the Human D2 Dopamine Receptor: Potentiators; potentiation, % (no concentration beside the values); D(2) dopamine receptor (Homo sapiens), P14416; hit rate 0.23% among 360,000; DiscoveRx D2 beta-arrestin cells, luminescence, 90 min; 100% = 57 uM dopamine signal; AID 624464, 2012; in the data active means potentiation above about 50%
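PathHunter beta-arrestin assay in DiscoveRx D2 cells. Compounds were added with an EC20 of dopamine (50 nM final) for 90 min at 37 deg C. Luminescence was read 1 h after detection reagent, with 57 uM dopamine as the EC100 control.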
D2 ag-1 – HTS Assay for Allosteric Agonists of the Human D2 Dopamine Receptor: Primary Screen for Agonists. HEK293 T-REx D2 cells, calcium flux agonist mode. activation, % at 2 µM. D(2) dopamine receptor (Homo sapiens), P14416. hit rate 0.53% among 340,000;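 active means activation over 3 SD above normal in the single-dose calcium agonist read, cut at about 30% in these data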; further: 0% is about no effect
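Agonism is scored from calcium flux in a force-coupled, inducible HEK293 cell line expressing D2, read kinetically for 180 s after compound addition against dopamine controls.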
D2 antag – HTS Assay for Allosteric Antagonists of the Human D2 Dopamine Receptor: Primary Screen for Antagonists; AID 485344, 2010; inhibition, % at 10 µM; hit rate 2% among 340,000; HEK293 TREx D2 cells, calcium flux, dopamine EC80; D(2) dopamine receptor (Homo sapiens), P14416; in the data active means inhibition above about 30%; inactive means below that, where a call was filed; further: 0% is about no effect
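HEK293 T-REx D2 cells, tet-induced, calcium dye no-wash. Cpd pintool add, 180 s kinetic, then EC80 DA, 180 s kinetic. Ca flux read.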
D2 ag-2 – Beta-Arrestin HTS for Positive Allosteric Modulators of the Human D2 Dopamine Receptor: Agonists; D(2) dopamine receptor (Homo sapiens), P14416; DiscoveRx PathHunter D2 beta-arrestin, luminescence, 90 min; 100% = 57 uM dopamine signal; activation, % (concentration not given with the values); hit rate 0.084% among 360,000; in the data active means activation above about 40%
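Agonist mode: compounds alone added to overnight-plated D2 PathHunter cells for 90 min at 37 C, with 57 uM final dopamine (EC100) defining full response. Beta-arrestin recruitment detected by chemiluminescent reagent, read after 1 h at ambient temperature.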
The depositor's hits bear a star.

`COc1ccc(OCC(O)CNC(C)c2ccccc2)cc1` (configuration not stated) gave D2 PAM-1 6.1, D2 PAM-2 -5.4, D2 ag-1 1.7, D2 antag -9.6 and D2 ag-2 -0.7.
Screening CCc1ccccc1NC(=O)N(C)CCc1c(C)nn(C)c1C returned D2 ag-1 -1.1.
CC(C)N(Cc1ccccc1)C(=O)COC(=O)C1CCN(c2ccc(C(F)(F)F)cn2)CC1 was read as D2 PAM-1 -11.1, D2 PAM-2 -5.7, D2 ag-1 1.0, D2 antag 2.7 and D2 ag-2 -4.7.
For COc1ccc(CCNC(=O)CSc2ccccc2)cc1OC the results were D2 PAM-1 8.0, D2 PAM-2 2.4, D2 ag-1 0.7, D2 antag -13.0 and D2 ag-2 -0.8.
For Fc1ccc(NC(=S)NC2CC3CCCC(C2)N3Cc2cccs2)cc1 (configuration not stated) the results were D2 PAM-1 -12.9, D2 PAM-2 -22.7, D2 ag-1 0.0, D2 antag 15.0 and D2 ag-2 -4.2.
CN1CCCN(CC(O)COCc2cccs2)CC1 (configuration not stated) was read as D2 PAM-1 3.8, D2 PAM-2 -5.8, D2 ag-1 0.2, D2 antag -3.8 and D2 ag-2 0.5.
`Cc1csc(SC(C)C(=O)Nc2ccc(Cl)cn2)n1` (configuration not stated) gave D2 PAM-1 -17.1, D2 PAM-2 -16.2, D2 ag-1 -1.3, D2 antag 43.2* and D2 ag-2 -4.4.
For C=CCC1(O)C(=O)N2C(=C1C(=O)N1CCOCC1)c1ccccc1CC2(C)C (configuration not stated) the results were D2 PAM-1 -6.7, D2 PAM-2 -6.1, D2 ag-1 0.6, D2 antag 44.8* and D2 ag-2 -2.1.
COC(=O)c1cc(S(=O)(=O)N2CCC(c3cc(OC)ccc3OC)C2)c[nH]1 (configuration not stated) was read as D2 PAM-1 83.3*, D2 PAM-2 -4.8, D2 ag-1 0.0, D2 antag -10.9 and D2 ag-2 3.2.
`COc1ccc(C2(N3CCN(c4cccc(C)c4C)CC3)C(=O)c3ccccc3C2=O)cc1` gave D2 PAM-1 10.1 and D2 ag-1 0.0.
For CC1(c2ccc3noc(-c4ccc(F)cc4)c3c2)OCCO1 the results were D2 PAM-1 -6.2, D2 PAM-2 60.5*, D2 ag-1 0.8, D2 antag -7.9 and D2 ag-2 inconclusive.
Screening CN(C)S(=O)(=O)c1cccc(NC(=S)N2CCc3ccccc32)c1 returned D2 PAM-1 10.4, D2 PAM-2 8.9, D2 ag-1 0.5, D2 antag -9.2 and D2 ag-2 -0.4.
`CC(C)CC(NC(N)=O)C(=O)NCc1ccccc1Cl` (configuration not stated) gave D2 PAM-1 37.9*, D2 PAM-2 -3.5, D2 ag-1 -0.1, D2 antag 4.1 and D2 ag-2 1.2.
`O=C(O)CSCCc1ccccn1` gave D2 PAM-1 -18.9, D2 PAM-2 -3.8, D2 ag-1 -1.4, D2 antag 52.8* and D2 ag-2 -1.6.
Screening CCn1ccc2cc(S(=O)(=O)N3CCCN(C(=O)NCC(=O)OC)CC3)ccc21 returned D2 PAM-1 -3.5.
CCCOc1ccc(C(=O)NC2CCSc3ccccc32)cc1 (configuration not stated) was read as D2 PAM-1 5.8, D2 PAM-2 -3.8, D2 ag-1 -1.1, D2 antag 36.0* and D2 ag-2 0.5.
`CC(C)N(Cc1nc(-c2ccccc2)no1)C(=O)c1ccc([N+](=O)[O-])cc1` gave D2 PAM-1 -6.7, D2 PAM-2 0.9, D2 ag-1 -1.3, D2 antag 2.6 and D2 ag-2 -1.2.
`CCOc1ccccc1N1CCN(CC(=O)NC(C)c2ccccc2)CC1` (configuration not stated) gave D2 PAM-1 -20.2, D2 PAM-2 -23.2, D2 ag-1 0.3, D2 antag 100.3* and D2 ag-2 2.7.
`Cn1c(=O)oc2cc(S(=O)(=O)NC(Cc3ccccc3)C(=O)Nc3ccc(F)cc3)ccc21` (configuration not stated) gave D2 PAM-1 2.4 and D2 ag-1 -0.4.
Screening Cc1cccc(C(=O)NC(=S)NNC(=O)c2ccccc2Cl)c1 returned D2 PAM-1 6.0, D2 PAM-2 -11.7, D2 ag-1 31.2*, D2 antag 25.2 and D2 ag-2 1.3.
For COc1ccc(-n2c(O)c(/C=N/NS(=O)(=O)c3cc(C)ccc3C)c3ccccc3c2=O)cc1OC the results were D2 PAM-1 0.1, D2 PAM-2 -13.8, D2 ag-1 41.4*, D2 antag 27.0 and D2 ag-2 -1.9.
O=C(/C=C/c1ccco1)NCCc1ccccc1 was read as D2 PAM-1 -6.2, D2 PAM-2 0.2, D2 ag-1 -0.3, D2 antag 31.7* and D2 ag-2 -2.7.
O=S(=O)(Cc1ccccc1)Nn1cnnc1 was read as D2 PAM-1 7.0, D2 PAM-2 -3.8, D2 ag-1 0.5, D2 antag 31.4* and D2 ag-2 -0.6.
`COc1cc(NC(=O)Cn2cc(C(=O)c3ccc(F)cc3)c(=O)c3ccc(C)nc32)cc(OC)c1` gave D2 PAM-1 -10.8 and D2 ag-1 -1.2.
Screening CCCCn1c(CCC(=O)O)ccc1-c1cccs1 returned D2 PAM-1 -15.7, D2 PAM-2 -9.5, D2 ag-1 -0.2, D2 antag 40.4* and D2 ag-2 0.2.
CCOc1ccc(NC(=O)[C@@H](NC(=O)c2ccco2)C(C)C)cc1 was read as D2 PAM-1 2.2, D2 PAM-2 -10.2, D2 ag-1 1.8, D2 antag 39.0* and D2 ag-2 -4.3.
Fc1ccc(-c2nc(Nc3cccc(C(F)(F)F)c3)nc3c2COc2ccccc2-3)cc1 was read as D2 PAM-1 0.0.
C=CCNC(=O)CN1CCC(c2nc3cc(C)c(C)cc3[nH]2)CC1 was read as D2 PAM-1 -9.4, D2 PAM-2 1.5, D2 ag-1 -0.4, D2 antag 22.1 and D2 ag-2 0.3.
`O=C(NC(NC(=S)Nc1cccc(Cl)c1)C(Cl)(Cl)Cl)OCc1ccccc1` (configuration not stated) gave D2 PAM-1 4.6, D2 PAM-2 -26.0, D2 ag-1 1.8, D2 antag 77.9* and D2 ag-2 1.4.
Screening COc1ccc(NC(=S)NCC(c2cccnc2)N2CCOCC2)cc1 (configuration not stated) returned D2 PAM-1 30.3*, D2 PAM-2 -0.4, D2 ag-1 0.4, D2 antag 10.0 and D2 ag-2 -0.3.

Screening results (PubChem BioAssay)
